# Reference: PubChem BioAssay (NCI)
# About 83,000 compounds went through this panel and 20% of them were active in at least one assay; those are over-represented in the sample as a whole.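 For each line, cells grew in 96-well plates with the test compound present at a single concentration for 48 hours.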 A number with no mark means an inactive call. Activity calls are given as the source filed them. Rule for the calls: active = growth percent below 10; inactive = the rest.
# What was measured:
# Experiment in all cases: NCI-60 one-dose screen, 48 h (100 = growth as untreated, 0 = no growth, -100 = all killed)
# Settings in all cases: 10 µM unless noted
# SK-MEL-2 melanoma = test system: SK-MEL-2 melanoma
# EKVX NSCLC = test system: EKVX NSCLC
# SN12C renal = test system: SN12C renal
# UO-31 renal = test system: UO-31 renal
# TK-10 renal = test system: TK-10 renal
# ACHN renal = test system: ACHN renal
# CAKI-1 renal = test system: CAKI-1 renal
# A498 renal = test system: A498 renal
# CCRF-CEM leukemia = test system: CCRF-CEM leukemia
# MOLT-4 leukemia = test system: MOLT-4 leukemia
# SR leukemia = test system: SR leukemia
# RPMI-8226 leukemia = test system: RPMI-8226 leukemia
# OVCAR-8 ovarian = test system: OVCAR-8 ovarian
# OVCAR-5 ovarian = test system: OVCAR-5 ovarian
# OVCAR-4 ovarian = test system: OVCAR-4 ovarian
# SK-OV-3 ovarian = test system: SK-OV-3 ovarian
# IGROV1 ovarian = test system: IGROV1 ovarian
# OVCAR-3 ovarian = test system: OVCAR-3 ovarian
# HS 578T breast = test system: HS 578T breast
# NCI/ADR-RES ovarian = test system: NCI/ADR-RES ovarian
Compound,growth (SK-MEL-2 melanoma),growth (EKVX NSCLC),growth (SN12C renal),growth (UO-31 renal),growth (TK-10 renal),growth (ACHN renal),growth (CAKI-1 renal),growth (A498 renal),growth (CCRF-CEM leukemia),growth (MOLT-4 leukemia),growth (SR leukemia),growth (RPMI-8226 leukemia),growth (OVCAR-8 ovarian),growth (OVCAR-5 ovarian),growth (OVCAR-4 ovarian),growth (SK-OV-3 ovarian),growth (IGROV1 ovarian),growth (OVCAR-3 ovarian),growth (HS 578T breast),growth (NCI/ADR-RES ovarian)
CC1CCN(C(=O)CCCl)c2ccccc21 (stereo not given),109%,144%,99.7%,75.8%,95.7%,117%,119%,95.8%,104%,118%,113%,114%,96.6%,129%,103%,112%,96.9%,115%,87.5%,98%
O=C(NCc1cccc(CNC(=O)Nc2nc3ccccc3[nH]2)c1)Nc1nc2ccccc2[nH]1,-11.8% (active),11%,-52.2% (active),62.6%,-32.7% (active),70.2%,31.6%,-31% (active),30.3%,-16.1% (active),40.1%,-18.8% (active),-52.3% (active),-2.26% (active),-75.7% (active),-19% (active),13.7%,-42.3% (active),-15.3% (active),83.3%
CCCCCN(CCCCC)CC(O)c1cc(C)c2ccc3cc(C(C)C)ccc3c2c1 (stereo not given),82.6%,63.2%,-52.9% (active),51.8%,75.5%,-77.8% (active),57.7%,19.5%,-7.34% (active),-21.5% (active),-12.9% (active),-18.6% (active),-35.9% (active),-28.2% (active),19.4%,85.6%,-12.8% (active),-47.7% (active),-24% (active),-54.6% (active)
N#Cc1nc(-c2ccccc2)oc1S(=O)(=O)N1CCN(c2ccc(F)cc2)CC1,95.2%,118%,79.4%,80.3%,44.1%,53.8%,62.2%,110%,-31% (active),-15.7% (active),-20.3% (active),36%,63.1%,102%,107%,109%,45.6%,51.9%,103%,96.4%
Cc1ccc(S(=O)(=O)Oc2ccc3sc4cccc(NCCN(C)C)c4c(=O)c3c2)cc1,-71.2% (active),-84% (active),-77.2% (active),-95.5% (active),-83.2% (active),-95.9% (active),-97.8% (active),-96% (active),-45.8% (active),-32.7% (active),-19.4% (active),-48.2% (active),-67.3% (active),-92.4% (active),-69.8% (active),-93.2% (active),-79.6% (active),-95.4% (active),-58.3% (active),-90.7% (active)
O=C(Nc1cc(Cl)ccc1O)c1cccc(Nc2ccnc(C(F)(F)F)c2)c1,56.2%,9.67% (active),35%,25.5%,46.6%,27.2%,-2.35% (active),45.3%,8.35% (active),-41.2% (active),25%,3.8% (active),39.4%,77.8%,33.8%,56.4%,75.7%,53.4%,60.4%,15.2%
CC[N+]1(CC)CC[N+]2(CCCC(C)CC2)CC1 (stereo not given),110%,100%,96.4%,94.7%,104%,104%,101%,95.8%,107%,105%,106%,99.9%,105%,94.8%,111%,104%,95.6%,111%,107%,111%
C=CCN1C(=O)c2cccc3c(N4CCOCC4)ccc(c23)C1=O,-28.1% (active),-7.17% (active),17%,-3.07% (active),-12.9% (active),18.6%,-39.5% (active),-57% (active),-7.18% (active),-21.2% (active),-9.38% (active),-25.8% (active),20.7%,21.4%,14.4%,13.9%,-14.5% (active),-66.4% (active),4.58% (active),6.06% (active)
NC(N)=NS(=O)(=O)c1ccc(NC2=C(I)C(=O)c3ncccc3C2=O)cc1,106%,105%,101%,75.1%,118%,93.2%,90.4%,97.2%,107%,103%,104%,104%,97.2%,112%,93%,87.8%,97.5%,95.3%,103%,94.1%
CCOC(=O)C(Cc1ccc(OC)cc1)C(=O)OCC,43.4%,69.3%,40%,46.7%,46.6%,44.7%,-14.2% (active),54.5%,14.3%,37.7%,11.6%,0.799% (active),26.4%,72%,56.4%,50%,28.1%,2.41% (active),6.32% (active),17.9%
O=C(CCCCCNC(=O)c1cc(=O)c(O)co1)Nc1ccccc1,105%,98.1%,110%,83.9%,93.6%,102%,95.3%,96%,95.1%,106%,101%,95.7%,104%,102%,110%,118%,106%,109%,108%,102%
CCCn1nc(C(=O)N(C)Cc2ccccc2)c2c1CCC(N1CCc3ccccc31)C2 (stereo not given),106%,95.2%,98.9%,81.4%,105%,96%,86.7%,95.9%,96.6%,89.9%,104%,90.8%,93.4%,92.2%,102%,112%,85.1%,102%,96.4%,94.4%
CCNC(=O)Oc1ccc(/C(=C(/C)Cc2ccc(OC)cc2)c2ccc(OCCN3CCCCC3)cc2)cc1,92.3%,79.8%,71.4%,50.5%,82.6%,94.8%,90%,90.8%,36.5%,31.4%,-32% (active),22.5%,81.8%,89.6%,75.1%,90.7%,77.7%,74.6%,64.5%,85.1%
CC1(C)CC(=O)c2c(nn(-c3ccc(Br)cc3)c2-c2cn(-c3ccccc3)nc2-c2cccnc2)C1,98.1%,92.5%,92.7%,65.4%,140%,93.4%,66.5%,98.5%,94.4%,81.5%,112%,72.5%,97.6%,106%,84.5%,82.5%,93.9%,99.7%,98.1%,94%
Cc1nn(-c2ccccc2)c(N)c1N=C1NC(=O)/C(=C/c2ccc(Br)cc2)S1,104%,87.7%,73.8%,72.1%,106%,88.5%,68%,67%,72.1%,80.8%,36.8%,42.3%,98.8%,72.7%,95.6%,84.8%,99.6%,72%,93.6%,77.7%
